High-throughput results from PubChem.
ASM inhibitor = Inhibitors of Secretory Acid Sphingomyelinase (S-ASM): qHTS; Potency, µM (doses to about 57.5 µM), inactives show at the top dose activity change, negative = inhibition, usual class: inhibitors; hit rate 0.006% among 340,000; placental ASM, HMU-PC fluorogenic substrate, 60 min; note: potency is the fitted concentration of half-maximal effect
Target sequence (P17405 47-631 limits assumed): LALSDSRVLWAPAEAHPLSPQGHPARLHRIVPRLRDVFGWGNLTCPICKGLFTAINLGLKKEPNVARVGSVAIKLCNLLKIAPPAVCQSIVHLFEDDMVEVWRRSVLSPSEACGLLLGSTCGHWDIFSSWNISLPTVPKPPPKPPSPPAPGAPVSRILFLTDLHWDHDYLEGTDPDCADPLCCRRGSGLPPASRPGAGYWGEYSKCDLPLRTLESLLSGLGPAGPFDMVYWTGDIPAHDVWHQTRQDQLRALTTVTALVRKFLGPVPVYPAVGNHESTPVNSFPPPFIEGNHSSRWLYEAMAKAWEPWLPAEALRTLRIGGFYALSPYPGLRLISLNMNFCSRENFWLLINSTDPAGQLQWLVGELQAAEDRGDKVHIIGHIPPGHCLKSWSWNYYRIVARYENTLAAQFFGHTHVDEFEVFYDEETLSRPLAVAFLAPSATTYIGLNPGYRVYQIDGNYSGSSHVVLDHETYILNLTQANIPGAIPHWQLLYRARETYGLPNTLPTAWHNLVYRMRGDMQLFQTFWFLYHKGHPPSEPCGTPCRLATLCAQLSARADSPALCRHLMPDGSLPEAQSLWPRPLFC
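Steps: dispense placental human ASM, pin compound, wait 10 min at room temperature, add HMU-PC0 substrate at 9 uM final, incubate 60 min at 37 °C, add stop solution raising pH to 10, read fluorescence.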
ClpP mod = qHTS Assay for Activators of ClpP; purified B. subtilis ClpP, FRET peptide cleavage, 20 min; Potency, µM (doses to about 57.5 µM), for the others: at the highest dose activity change, negative = active; hit rate 1.9% among 340,000; active = well fitted falling curve with a large enough effect; inconclusive = small, poorly fitted or top-dose-only effect; inactive = no such curve, though single readings can be large or run the other way; note: potency is the fitted concentration of half-maximal effect; the source files actives as falling curves though it sought activators and does not explain the sign; nearly all actives have a fitted effect of over 65% in size
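Purified B. subtilis ClpP, 10 microg/mL final in Tris/HCl pH8 with KCl, BSA, glycerol and Tween-20, cleaved an Abz/nitrotyrosine-quenched decapeptide. Fluorescence (ex 320, em 430) was read at 0 and 20 min at room temperature. Delta was normalized to 5.8 microM ADEP and DMSO/no-enzyme controls.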
Mito fusion yeast = qHTS Assay for Small Molecule Inhibitors of Mitochondrial Division or Activators of Mitochondrial Fusion | AID 485298, 2010 | Potency, µM (top dose mostly 46.1 µM), for inactives: at the top dose growth rescue (activation), usual class: activators | S. cerevisiae fusion-defective mutant growth rescue, CellTiterGlo 48 h | hit rate 0.23% among 320,000; note: potency is the fitted concentration of half-maximal effect; % of control where 0% means no effect; nearly all actives have a fitted effect of over 45% in size
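Growth-rescue viability read-out: after 48 h at the non-permissive 37C in glycerol/ethanol YPEG, yeast mitochondrial fusion mutants are measured by CellTiterGlo luminescence; compounds (23 nl pinned per well) restoring growth score as division inhibitors or fusion activators.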
LDHA inh = qHTS assay for inhibitors of human lactate dehydrogenase | hit rate 0.15% among 480,000 | activity change, % (values are at about 110 or 230 µM) | purified LDHA, NADH/diaphorase-resazurin fluorescence; stronger effect = lower value | AID 1347041, 2019; in the data active = activity change below about -30%; inconclusive = mostly about -25% to -30%;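 note: plate controls were DMSO wells for no effect and wells without enzyme for full effect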
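Remaining NADH was detected by diaphorase (0.133 mg/mL) converting 37 µM resazurin to fluorescent resorufin, read at 0 and 20 minutes. The preceding 5-minute room-temperature reaction used 2 nM LDHA, 0.2 mM sodium pyruvate and 0.06 mM NADH at pH 7.4.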
RGS4 inh = Inhibitors of Regulator of G Protein Signaling (RGS) 4: qHTS; Regulator of G-protein signaling 4 (Homo sapiens), P49798; Transcreener GDP fluorescence polarization, RGS4-accelerated GTP hydrolysis; Potency, µM (series often up to 114 µM), inactives show at the highest dose activity change, negative = inhibition, most hits filed as inhibitors; hit rate 0.039% among 390,000; AID 504845, 2011; note: potency is the fitted concentration of half-maximal effect; % is set by controls: 0 for no effect and ±100 for the full control effect; nearly all actives have a fitted effect of over 75% in size
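MLSMR compounds (23 nl, pin-transferred) preincubated 10 min at room temperature with a 500nM (2x) first reagent, then RGS4 at 900nM (2x) plus Transcreener GDP mix added; fluorescence polarization (620/688 nm) read before and after 90 min at 30 °C.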
IDH1 R132H inh = qHTS for Inhibitors of mutant isocitrate dehydrogenase 1 (IDH1): qHTS; IDH1-R132H enzyme, NADPH consumption, diaphorase/resazurin fluorescence; hit rate 0.093% among 390,000; Isocitrate dehydrogenase [NADP] cytoplasmic (Homo sapiens), O75874; Potency, µM (doses to about 76.6 µM), for the others: at the top dose activity change, negative = inhibition, most hits filed as inhibitors; note: potency is the fitted concentration of half-maximal effect; % is set by controls: 0 for no effect and ±100 for the full control effect; nearly all actives have a fitted effect of over 65% in size
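IDH1-R132H (0.5 ug/mL dispensed) in pH 7.5 Tris buffer was preincubated 30 min with compound, then given a substrate mix of 0.016 mM NADPH and 2 mM alpha-KG for 80 min at room temperature; remaining NADPH was read by diaphorase/resazurin fluorescence.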
An asterisk follows results filed as active; i = inactive; ? = inconclusive; nt = not tested or not shown; ! = not confirmed by another sample; [ ] = remark or other dose. Shown is part of a subset that was picked to be rich in hits. Unless noted, calls come from the whole dose curve; as a rule, active = well fitted curve in the direction sought with a large enough effect; inconclusive = small, poorly fitted or top-dose-only effect, or another doubt; inactive = no such curve, though single readings can be large; an effect the other way counts as inactive or inconclusive.

SMILES | ASM inhibitor | ClpP mod | Mito fusion yeast | LDHA inh | RGS4 inh | IDH1 R132H inh
COc1cc2ncnc(N3CCN(C(C)=O)CC3)c2cc1OC | nt | nt | nt | -23.5 | nt | nt
Brc1cccc(Cn2c(-c3cncs3)nc3ccccc32)c1 | -8.3% | -10.8% | ? | -6.6 | -8.1% | 1.8%
CC(C)(C)S(=O)(=O)c1ccc2nc3c(n2c1)CCCC3 | 34.5% | 28.2µM* | 0.0% | -7.2 | 21.5% | 7.9%
CCCCNc1nc2c(-c3cccc(Br)c3)nnn2c2ccccc12 | nt | -8.3% | nt | 0.6 | -2.1% | -0.3%
Cc1cc2c(cc1S(=O)(=O)N1CCN(c3cccc(C)c3C)CC1)OCCN2C | 3.3% | 28.2µM* | 7.0% | -3.2 | -11.8% | -0.5%
COc1cccc(-c2nnc(-c3ccc4ccccc4c3)o2)c1 | -7.3% | 14.1µM* | nt | -1.1 | -4.8% | 5.0%
O=C(COC(=O)c1ccccc1Br)NCCC1=CCCCC1 | 3.1% | nt | 20.5% | -1.9 | 14.4% | 7.1%
CCC(=O)Nc1ccccc1C(=O)OCC(=O)Nc1ccc(S(N)(=O)=O)cc1 | 1.2% | -28.9% | -2.0% | -2.4 | 6.0% | -1.3%
Cc1ccc(OCc2ccc(C(N)=O)cc2)cc1 | nt | nt | nt | 6.4 | nt | nt
Cc1cc(NCCCn2ccnc2)n2ncc(-c3ccc(Cl)cc3)c2n1 | 6.9% | 20µM* | 3.3% | -6.9 | 14.2% | 2.9%
Cc1cc(C(=O)Nc2sc3c(c2C#N)CCC(C)C3)cs1 (stereo not given) | 4.9% | 25.1µM* | 1.0% | -5.4 | 15.8% | 2.8%
CC(C)c1ccccc1NC(=O)Cn1nc(C(=O)O)c2ccccc2c1=O | nt | nt | nt | -0.5 | nt | nt
CCc1nnc2sc(-c3ccc(NC(=O)c4ccc5c(c4)OCCO5)cc3)nn12 | 33.4% | 28.2µM* | -3.3% | 0.2 | -3.9% | 1.9%
COc1ccc(-c2n[nH]c(C(F)(F)F)c2-c2cc3ccccc3o2)c(O)c1 | -15.7% | 25.1µM* | -18.7% | -10.3 | -27.1% | -1.3%
COc1ccc(S(=O)(=O)NC2CC(C)(C)NC(C)(C)C2)cc1C(C)C | 3.9% | nt | -2.8% | 5.4 | 13.2% | 2.6%
Cc1cc(Nc2ccc3c(c2)OCCO3)c2cccc(C)c2n1 | -0.5% | 31.6µM* | 1.1% | -3.9 | 10.3% | 4.4%
COc1cc2[nH]c(=O)n3nc(-c4ccccc4)nc3c2cc1OC | -2.4% | ? | -2.1% | 7.0 | -13.9% | 3.0%
O=C(Nc1ccncc1)c1ccc2ccccc2c1 | -2.5% | 22.4µM* | 4.1% | -6.9 | -1.2% | -1.2%
CCN(CC)S(=O)(=O)c1ccc2[nH]cc(C(=O)NCCN3CCCCCC3)c(=O)c2c1 | 2.4% | ? | 4.1% | -7.4 | -22.4% | 3.1%
COc1ccc(Br)c2c1/C(=N/OC(=O)c1ccccc1Cl)CC2 | nt | nt | nt | -0.6 | nt | nt
c1cc[n+](CCC[n+]2ccccc2)cc1 | 2.4% | 0.3% | -0.1% | -31.0*! | -15.3% | -1.7%
Cc1coc2c1c(C)cc1o/c(=N/O)c3c(c12)CCC3 | nt | nt | nt | 2.6 | nt | nt
CC1(C)Cc2c(C#N)c(NCC3CCCO3)nc(-c3ccco3)c2CO1 (stereo not given) | i | 11.2µM* | 18.6% | 4.3 | -19.0% | 13.7%
CCOC(=O)c1[nH]c(C)c(C(=O)Nc2ccc(Br)c(C)c2)c1C | nt | nt | nt | -12.1 | nt | nt
O=c1oc2ccc(Br)cc2cc1-c1ccccc1 | nt | nt | nt | -0.9 | nt | nt
O=C(O)c1cc(-c2ccc(Cl)s2)nc2c(Cl)cccc12 | nt | nt | nt | 5.5 | nt | nt
CC(=O)c1cccc(NS(=O)(=O)c2ccc(-c3coc(C)n3)cc2)c1 | nt | nt | nt | -4.4 | nt | nt
